Drawing on PMC5700166, this text covers binding signal for 13 sequences.

What all share (experiment): protein-binding microarray (PBM); PBM: ~300 nM protein, 6 mM HEPES pH 7.8, 80 mM KCl, 0.5 mM EDTA, 0.5 mM EGTA, 6% glycerol, 35 ng/ul poly-dIdC, 1% milk, 1 h, room temperature; Ap Aiptasia and Nv Nematostella (sea anemones) / Co Capsaspora / Aq Amphimedon (sponge) / Dm Drosophila / Hu human; RHD is the Rel homology domain; high values mean tight binding
Holding throughout (settings): dsDNA, one strand shown

Experiment [1] addresses T1, GST-Ap-NF-kB RHD (Exaiptasia pallida (Aiptasia), UniProt A0A913YAJ5 2-422).
T1 sequence: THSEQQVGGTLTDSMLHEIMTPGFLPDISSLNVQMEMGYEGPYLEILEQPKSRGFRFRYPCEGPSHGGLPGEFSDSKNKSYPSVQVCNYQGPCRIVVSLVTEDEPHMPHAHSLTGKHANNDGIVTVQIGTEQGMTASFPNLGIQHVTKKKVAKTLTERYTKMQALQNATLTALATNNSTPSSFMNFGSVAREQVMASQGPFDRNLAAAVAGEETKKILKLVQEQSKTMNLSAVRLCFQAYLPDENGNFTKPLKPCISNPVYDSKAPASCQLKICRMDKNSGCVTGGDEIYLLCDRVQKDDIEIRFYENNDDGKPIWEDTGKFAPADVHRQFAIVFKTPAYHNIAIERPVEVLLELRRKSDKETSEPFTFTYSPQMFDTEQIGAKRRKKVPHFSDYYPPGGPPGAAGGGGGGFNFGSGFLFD

Experiment [2] concerns the target T2, GST-Nv-NF-kB (Cys allele) (Nematostella vectensis, UniProt E5G601 2-411).
T2 sequence: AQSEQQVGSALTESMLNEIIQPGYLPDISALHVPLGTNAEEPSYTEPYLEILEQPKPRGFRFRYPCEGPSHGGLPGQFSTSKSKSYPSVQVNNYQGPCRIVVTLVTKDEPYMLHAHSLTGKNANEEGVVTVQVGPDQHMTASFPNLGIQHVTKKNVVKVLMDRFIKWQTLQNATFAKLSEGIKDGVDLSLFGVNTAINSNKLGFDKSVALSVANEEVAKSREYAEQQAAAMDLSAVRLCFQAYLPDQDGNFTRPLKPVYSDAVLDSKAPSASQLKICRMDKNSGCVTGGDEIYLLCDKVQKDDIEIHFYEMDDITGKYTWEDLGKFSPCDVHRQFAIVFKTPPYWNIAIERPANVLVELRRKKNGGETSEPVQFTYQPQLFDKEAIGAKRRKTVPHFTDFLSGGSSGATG

For experiment [3], the target named is T3, GST-Nv-NF-kB (Ser allele) (Nematostella vectensis, UniProt A7UNT2 2-411).
T3 sequence: T2 sequence with Q21R, C66S, S207N, E215Q, V217A, E225K, A268E, D399E

Experiment [4] has as its target T4, GST-Dm-Relish (Drosophila melanogaster, UniProt Q94527 99-473).
T4 sequence: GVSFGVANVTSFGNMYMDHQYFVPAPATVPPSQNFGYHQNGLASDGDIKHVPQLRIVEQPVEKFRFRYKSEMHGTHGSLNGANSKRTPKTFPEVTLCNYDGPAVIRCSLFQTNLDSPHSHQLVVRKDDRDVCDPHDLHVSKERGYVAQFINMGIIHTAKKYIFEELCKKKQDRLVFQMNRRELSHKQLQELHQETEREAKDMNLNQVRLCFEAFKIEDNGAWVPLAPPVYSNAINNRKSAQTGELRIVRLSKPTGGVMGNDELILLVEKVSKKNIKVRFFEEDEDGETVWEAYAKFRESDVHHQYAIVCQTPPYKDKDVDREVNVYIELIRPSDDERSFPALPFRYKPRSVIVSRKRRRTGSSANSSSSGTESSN

Experiment [5] addresses T5, GST-Aq-NF-kB (Amphimedon queenslandica, UniProt A9Y5G7 2-389).
T5 sequence: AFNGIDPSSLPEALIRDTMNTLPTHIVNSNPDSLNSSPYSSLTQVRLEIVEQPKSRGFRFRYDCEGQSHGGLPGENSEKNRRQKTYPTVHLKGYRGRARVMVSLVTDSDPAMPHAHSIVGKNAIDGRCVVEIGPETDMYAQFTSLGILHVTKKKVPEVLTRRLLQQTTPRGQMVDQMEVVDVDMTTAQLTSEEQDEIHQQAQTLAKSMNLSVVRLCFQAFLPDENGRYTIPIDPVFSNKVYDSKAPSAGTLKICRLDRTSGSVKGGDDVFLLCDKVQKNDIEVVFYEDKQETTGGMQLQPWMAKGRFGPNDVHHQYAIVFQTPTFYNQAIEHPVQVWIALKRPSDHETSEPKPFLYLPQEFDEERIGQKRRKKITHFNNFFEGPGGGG

Experiment [6] has as its target GST-Hu-p50 (Homo sapiens, UniProt P19838 7-356).
In experiment [7] the target is T6, GST-Co-NF-kB (Capsaspora owczarzaki, UniProt F1ARL5 200-546).
T6 sequence: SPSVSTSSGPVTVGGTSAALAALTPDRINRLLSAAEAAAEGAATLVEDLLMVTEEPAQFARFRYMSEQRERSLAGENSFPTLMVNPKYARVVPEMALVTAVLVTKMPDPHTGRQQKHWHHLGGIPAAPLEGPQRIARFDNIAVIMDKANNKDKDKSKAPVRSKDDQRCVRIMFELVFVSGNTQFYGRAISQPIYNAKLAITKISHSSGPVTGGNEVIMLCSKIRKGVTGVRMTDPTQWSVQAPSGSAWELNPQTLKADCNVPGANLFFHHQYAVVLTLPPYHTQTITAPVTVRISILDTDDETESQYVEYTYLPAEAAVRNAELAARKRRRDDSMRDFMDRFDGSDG

Positions count from the first letter of the chain named.

Chain of GST-Hu-p50 (P19838 7-356): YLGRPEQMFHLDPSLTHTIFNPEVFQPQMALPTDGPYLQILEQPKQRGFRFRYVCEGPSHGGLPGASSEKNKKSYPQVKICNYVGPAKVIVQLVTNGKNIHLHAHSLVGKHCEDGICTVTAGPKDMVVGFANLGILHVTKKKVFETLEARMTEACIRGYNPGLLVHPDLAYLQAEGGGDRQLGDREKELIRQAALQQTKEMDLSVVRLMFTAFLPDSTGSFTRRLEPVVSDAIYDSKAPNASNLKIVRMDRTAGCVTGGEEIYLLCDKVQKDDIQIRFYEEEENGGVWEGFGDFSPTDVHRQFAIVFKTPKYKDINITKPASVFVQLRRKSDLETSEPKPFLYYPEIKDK

“CCGATTAACATCACGCAAATCCCTGATGTTAATCGGGTCTTGATTCGCTTGACGCTGCTG”: the binding signal in experiment [1] came to 2.1 z-score; in experiment [2], 1.61 z-score; in experiment [3], 1.22 z-score; in experiment [4], 1.24 z-score; in experiment [5], 2 z-score; in experiment [6], 1.33 z-score.

On to “CCGATTAACATCAAGGGGGGGCGTGATGTTAATCGGGTCTTGATTCGCTTGACGCTGCTG”, for which the binding signal in experiment [1] came out at 4.19 z-score; in experiment [2], 4.66 z-score; in experiment [3], 4.86 z-score; in experiment [7], 3.83 z-score; in experiment [4], 3.7 z-score; in experiment [5], 4.52 z-score. In experiment [6], this sequence registered a binding signal of 4.17 z-score.

Take “CCGATTAACATCAGGGGGATACATGATGTTAATCGGGTCTTGATTCGCTTGACGCTGCTG”: the binding signal in experiment [1] came out at 5.54 z-score; in experiment [2], 4.96 z-score; in experiment [3], 5.54 z-score; in experiment [7], 6.27 z-score; in experiment [4], 3.6 z-score; in experiment [5], 4.35 z-score. Also, the binding signal in experiment [6] stood at 5.05 z-score.

As for “CCGATTAACATCAAAAGGGAATTTGATGTTAATCGGGTCTTGATTCGCTTGACGCTGCTG”, the binding signal in experiment [1] is 3.2 z-score; in experiment [2], 6.76 z-score; in experiment [3], 7.17 z-score; in experiment [7], 1.41 z-score; in experiment [4], 4.25 z-score; in experiment [5], 4.96 z-score. The binding signal in experiment [6] came to 5.13 z-score.

Regarding “CCGATTAACATCAGGGACTTTACTGATGTTAATCGGGTCTTGATTCGCTTGACGCTGCTG”, the binding signal in experiment [1] was determined as 5.17 z-score; in experiment [2], 6.47 z-score; in experiment [3] it was 6.59 z-score; in experiment [4] it was 7.99 z-score; in experiment [5], 6.61 z-score; in experiment [6] it was 5.06 z-score.

Consider “CCGATTAACATCAAGGGACTTTCTGATGTTAATCGGGTCTTGATTCGCTTGACGCTGCTG”, for which the binding signal in experiment [1] amounted to 7.14 z-score; in experiment [2], 9.44 z-score; in experiment [3] it was 8.36 z-score; in experiment [4], 7.3 z-score; in experiment [5], 7.13 z-score; in experiment [6] it was 5.98 z-score.

Consider “CCGATTAACATCAGGGAAGGCCCTGATGTTAATCGGGTCTTGATTCGCTTGACGCTGCTG”, for which the binding signal came out at 4.52 z-score in experiment [1]; 4.31 z-score in experiment [2]; 1.93 z-score in experiment [3]; 8.94 z-score in experiment [4]; 6.45 z-score in experiment [5]; 2.96 z-score in experiment [6].

For “CCGATTAACATCAGGGGCTTCACTGATGTTAATCGGGTCTTGATTCGCTTGACGCTGCTG”, the binding signal in experiment [1] is 3.16 z-score; in experiment [2], 3.35 z-score; in experiment [3] it was 2.69 z-score; in experiment [4], 7.68 z-score; in experiment [5], 4.89 z-score; in experiment [6], 4.01 z-score.

In the case of “CCGATTAACATCAGGAGAGCCCCTGATGTTAATCGGGTCTTGATTCGCTTGACGCTGCTG”, the binding signal came to 3.65 z-score in experiment [1]; 3.73 z-score in experiment [2]; 1.67 z-score in experiment [3]; 2.24 z-score in experiment [4]; 6.28 z-score in experiment [5]; 3.2 z-score in experiment [6].

With “CCGATTAACATCAGGGGACCCCCTGATGTTAATCGGGTCTTGATTCGCTTGACGCTGCTG”, the binding signal in experiment [1] came to 9.65 z-score; in experiment [2] it was 6.03 z-score; in experiment [7] it was 4.17 z-score; in experiment [4], 10.7 z-score; in experiment [5] it was 8.56 z-score; in experiment [6], 5.4 z-score.

Take “CCGATTAACATCAGGATAGTCCCTGATGTTAATCGGGTCTTGATTCGCTTGACGCTGCTG”: the binding signal came to 5.8 z-score in experiment [1]; 5.23 z-score in experiment [2]; 4.11 z-score in experiment [3]; 2.84 z-score in experiment [4]; 6.61 z-score in experiment [5]; 4.05 z-score in experiment [6].

Consider “CCGATTAACATCAGGAAGTACCCTGATGTTAATCGGGTCTTGATTCGCTTGACGCTGCTG”, for which the binding signal amounted to 3.65 z-score in experiment [1]; 3.73 z-score in experiment [2]; 3.95 z-score in experiment [3]; 6.69 z-score in experiment [4]; 6.15 z-score in experiment [5]; 3.47 z-score in experiment [6].

For “CCGATTAACATCAGGAAATCACCTGATGTTAATCGGGTCTTGATTCGCTTGACGCTGCTG”, the binding signal in experiment [1] came out at 2.81 z-score; in experiment [2], 3.51 z-score; in experiment [3], 3.89 z-score; in experiment [4], 7.51 z-score; in experiment [5], 4.87 z-score; in experiment [6], 5.42 z-score.
